Source: PubChem BioAssay (SRMLSC)
DPM-DC inhibit – S. pneumoniae DPM-DC inhibitors, primary screen, biochemical, PK/LDH-coupled NADH fluorescence; diphosphomevalonate decarboxylase (Streptococcus pneumoniae D39); purified DPM-DC; calls only at 10 µM; hit rate 0.49% among 65,000; AID 556, 2006;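 active = the 320 compounds with the highest percent inhibition in the single-dose primary screen, excluding strongly autofluorescent ones, cut at about 32% in these data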;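 note: kinetic rate of NADH fluorescence loss reporting ADP formed by the decarboxylase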
Fluor 339 460 – intrinsic fluorescence of library compounds, ex339/em460 – biochemical, MLSMR library, data from DPM-DC assay, artefact control, profiling panel; compound autofluorescence, ex339/em460 nm, NADH buffer; stronger effect = higher value; 1 = no-compound wells, NADH background; fluorescence fold increase at 10 µM; hit rate 5.5% among 65,000;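 active = at 10 µM, mean starting fluorescence two-fold or more over control wells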;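 note: signal is the first read of a kinetic run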
Spn PMK inh – S. pneumoniae PMK inhibitors, primary screen, biochemical, mevalonate pathway, pilot trial included; phosphomevalonate kinase (Streptococcus pneumoniae D39); purified PMK, PK/LDH-coupled NADH absorbance 340 nm; inhibition, % at 10 µM; hit rate 0.49% among 65,000; AID 539, 2006;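 active = top-ranked compounds by inhibition in the single 10 µM screen, taking a fixed number of the strongest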;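 note: 0% = full reaction with DMSO carrier and 100% = background rate without enzyme reaction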
A340 absorber – compound light absorbance at 340 nm, profiling panel, artefact control, biochemical, MLSMR library, data from PS, PMK, MK assays; compound absorbance at 340 nm, fold over control; fold change at 10 µM; 65,000 tested, under 10 active;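 active = at 10 µM dose, initial 340 nm absorbance at least 2 fold that of control wells; inactive = change under 2 fold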;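 note: initial absorbance extrapolated from kinetic A340 decline of NADH oxidation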
Spn MK inh – S. pneumoniae MK inhibitors, primary screen, biochemical, PK/LDH-coupled NADH absorbance | mevalonate kinase [Streptococcus pneumoniae D39] | purified MK, PK/LDH-coupled NADH absorbance 340 nm | inhibition, % at 10 µM | hit rate 0.48% among 65,000;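 active = ranked among the strongest by inhibition in the single 10 µM screen, a fixed top-ranked set picked for dose follow-up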
NADH enzymes – inhibitors of PK/LDH coupling enzymes, profiling panel, artefact control, biochemical, MLSMR library | hit rate 0.02% among 65,000 | IC50, µM (top dose mostly 10 µM), for inactives: at the highest dose inhibition | coupled PK/LDH NADH assays, four targets | AID 774, 2007;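 active = single-dose screening hits from any of four coupled enzyme assays that gave an IC50 when retested across doses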;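 note: the DPM-DC format reads NADH fluorescence rather than 340 nm absorbance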
* marks the source's active call; other numbers are inactive results; i = inactive; . = not tested or not shown; + = active, no number; [ ] = remark or other dose. Only some compounds are listed: those with a hit (about 6.8% of all), similar ones and a draw of the others.

SMILES	DPM-DC inhibit	Fluor 339 460	Spn PMK inh	A340 absorber	Spn MK inh	NADH enzymes
COc1ccc(-n2c(=O)c3ccccc3n(CC(=O)Nc3cc(C)on3)c2=O)cc1OC	i	1.1	11.0	1.01	0.0	4.0%
Cc1ccc2c(c1)[nH]c1c(=O)n(CCN3CCCCC3)cnc12	i	1.67	11.0	1.08	0.0	6.0%
Cc1ccccc1-c1c(C)oc2cc(O)ccc2c1=O	.	2.21*	18.0	1.13	0.0	9.0%
CCCCN(CC)CCCNC(=O)c1cc2cc3ccc(OC)cc3nc2o1	.	5.09*	15.0	1.12	1.0	8.0%
CSCCC(NC(C)=O)C(=O)Oc1ccc2c3c(c(=O)oc2c1)CCCC3 (stereo not given)	.	2.14*	0.0	1.09	0.0	0.0%
C=CCOC(=O)C1CC=CCC1C(=O)Oc1ccc(F)cc1F (stereo not given)	i	1.06	11.0	1.01	6.0	8.0%
CCCC(=O)Nc1nn(CCC)c2nc3ccccc3cc12	i	1.3	2.0	1.03	0.0	1.0%
CCN(CC)S(=O)(=O)c1ccc(C2CNC(=O)C2)cc1 (stereo not given)	i	1.12	0.0	1.06	2.0	1.0%
O=C1CCCC2=C1C(c1ccco1)Nc1ccc3ccccc3c12 (stereo not given)	.	2.16*	6.0	1.01	8.0	7.0%
O=C1CC(c2ccc(S(=O)(=O)N3CCN(c4ccccc4)CC3)cc2)CN1 (stereo not given)	i	1.01	7.0	0.99	11.0	11.0%
CS(=O)(=O)N(CC(=O)N1CCCCCC1)c1ccc2c(c1)OCCO2	i	1.01	6.0	1.03	12.0	9.0%
CCOC(=O)Cn1nnnc1C(CC)N(Cc1cccs1)Cc1cc2ccc(OC)cc2[nH]c1=O (stereo not given)	i	1.17	8.0	1.09	2.0	7.0%
COc1ccc2c(c1)CCc1c(C(=O)Nc3cc(C)n(Cc4ccc(Cl)cc4)n3)noc1-2	i	3.7*	15.0	1.08	3.0	8.0%
CCOC(=O)Cc1csc(NC(=O)CSc2ncnc3c2cnn3-c2ccc(OC)cc2)n1	i	2.45*	12.0	0.99	11.0	9.0%
O=C1c2ccccc2NC(c2ccccn2)N1c1ccc(Cl)cc1 (stereo not given)	.	4.83*	14.0	0.98	5.0	10.0%
Cc1ccc(S(=O)(=O)N2CCC(C(=O)N3CCC[C@H]3C(=O)NCc3ccco3)CC2)cc1	i	1.12	4.0	0.99	13.0	7.0%
c1ccc(C2(c3ccccc3)OCC(Cn3cncn3)O2)cc1 (stereo not given)	i	1.12	9.0	1	0.0	3.0%
COC(=O)C1=CN(C(C)C)C=C(C(=O)OC)C1c1cc2c(cc1Br)OCO2	i	2*	4.0	1.01	7.0	5.0%
N#Cc1nc(COc2ccccc2)oc1N1CCN(Cc2ccccc2)CC1	i	1.17	7.0	1.02	8.0	5.0%
O=C(C1CCN(S(=O)(=O)c2ccc(F)cc2)CC1)N1CCOCC1	i	1.05	6.0	1.02	3.0	4.0%
CCOC(=O)Cc1c(C)nc2cc(-c3ccc(C)cc3)[nH]n2c1=O	i	1.88	4.0	1.07	1.0	5.0%
CCOC(=O)C1=C(C)Nc2ccccc2N=C1NC(=O)CCCN1C(=O)c2ccccc2C1=O	i	1.07	27.0*	0.99	2.0	10.0%
Cc1ccc(C2C3CN(C(C)C)CC=C3C(C#N)=C(N)C2(C#N)C#N)cc1 (stereo not given)	+[fluoresces]	2.28*	0.0	0.99	5.0	2.0%
CNc1nnc(-c2cccc(N(C)C)c2)s1	i	2.9*	0.0	1	4.0	3.0%
COc1cc(OC)c(OC)cc1/C=N/n1c(C)nnc1C	.	2.16*	10.0	1.15	9.0	10.0%
SMILES	DPM-DC inhibit	Fluor 339 460	Spn PMK inh	A340 absorber	Spn MK inh	NADH enzymes
COc1ccc2nc(Nc3nc(C)c(C(C)=O)s3)sc2c1	i	2.04*	11.0	1.04	9.0	7.0%
CCN(CC)C(=O)c1cc(-c2ccccc2OC)on1	i	1.14	13.0	0.99	4.0	6.0%
CC(C)Cn1c2nc3ccccc3nc2c2c(=O)n(CCN3CCOCC3)cnc21	.	3.52*	9.0	1.1	10.0	10.0%
O=C(Nc1ccccc1)c1ccccc1O	.	2.06*	19.0	1.11	6.0	13.0%
Cc1ccc2c(c1)c1c(n2CC(O)Cn2c(C)nc3ccccc32)C(=O)CCC1 (stereo not given)	.	2.04*	21.0	1.06	11.0	16.0%
Cc1ccc(Cl)cc1N1CCN(C(=O)C2CCN(S(=O)(=O)c3c(C)nn(C)c3C)CC2)CC1	i	1.05	14.0	1.01	0.0	5.0%
Cc1cc2n(n1)C(c1ccco1)Nc1ccccc1-2 (stereo not given)	i	1.74	3.0	1.03	0.0	7.0%
CC1CCCN(CCCNC(=O)c2coc3nc4ccccc4nc23)C1 (stereo not given)	.	4.88*	15.0	1.12	10.0	13.0%
CCOC(=O)C1CCCN(C(=O)c2cc3c(=O)n(C)c4ccccc4c3n2C)C1 (stereo not given)	i	1.07	14.0	1.02	4.0	8.0%
CSC1=NCCN1C(=O)c1c(F)cccc1F	i	1.02	8.0	1	6.0	5.0%
Cc1cccc(N2C(=O)c3cccc4c(N(C)CCO)ccc(c34)C2=O)c1	.	2.11*	1.0	1.06	3.0	2.0%
COc1cc2c(cc1OC)CN(Cc1cc(=O)n3cc(C)ccc3n1)CC2	i	2.29*	6.0	1.1	5.0	10.0%
COc1cc(NC(=O)c2ccco2)c(OC)cc1NC(=O)CCC(=O)Nc1cc(C)cc(C)c1	i	1.14	5.0	1.02	0.0	4.0%
CC(C)CCNC(=O)COc1ccc2c3c(c(=O)oc2c1)CCC3	i	3.09*	18.0	1.08	6.0	15.0%
CCC(Sc1nccn1C)C(=O)Nc1nnc(C)s1 (stereo not given)	i	1.05	13.0	1.03	7.0	7.0%
CCN(CC)S(=O)(=O)c1ccc(NC(=O)COc2c(OC)cccc2OC)cc1	i	1.05	0.0	1.02	3.0	1.0%
CCN(CC)Cc1c(O)ccc2c(C)c(CC(=O)OC)c(=O)oc12	.	2.36*	5.0	1.16	6.0	6.0%
Cc1ccc(S(=O)(=O)N2CCCCC2)cc1C(=O)Nc1ncn[nH]1	i	1.08	9.0	1.01	0.0	3.0%
Cc1cc(C)cc(N(CC(=O)NC2CCC(C)CC2)S(=O)(=O)c2c(C)noc2C)c1 (stereo not given)	i	0.99	9.0	0.98	6.0	3.0%
CCC(=O)N1CCN(c2cc3c(cc2F)c(=O)c(C(=O)O)cn3CC)CC1	.	4.85*	5.0	1.08	0.0	3.0%
O=C(CSc1nnc(-c2ccccc2)o1)N1CCN(c2ccccc2)CC1	i	1.03	1.0	0.98	15.0	3.0%
